Results from PubChem BioAssay (NCI).
Compounds without any hit were thinned out: in the full panel of roughly 83,000, 20% have a hit.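 For each line, cells grew in 96-well plates with the test compound present at a single concentration for 48 hours.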 Calls of active or inactive are those of the source. Rule for the calls: active = growth percent below 10; inactive = the rest.

What follows are molecules tested on MDA-MB-435 melanoma (assay: NCI-60 one-dose screen, 48 h (100 = growth as untreated, 0 = no growth, -100 = all killed)). Conditions: 10 µM unless noted.
In the case of `N/C(=N\C(N)=N\c1nc2ccccc2s1)c1cccc(Br)c1`, the growth is reported as 93.8% (inactive).
For `O=C(Nc1ccc(Cl)c(Cl)c1)NS(=O)(=O)c1cnccc1Oc1ccc(F)cc1`, the growth was 86.8% (inactive).
In the case of `Cc1ccc(S(=O)(=O)NC(=O)n2cc(-c3ccncc3)c(-c3ccc(Cl)c(O)c3)n2)cc1`, the growth is reported as 82.2% (inactive).
`CCN(CC)CCC(CNc1ccnc2cc(Cl)ccc12)c1ccc(Cl)cc1` (stereo unspecified) was tested, and the growth was -72.2% (active).
With `CCN(CC)CCOc1ccc(Cl)c(C)c1` the growth was 106% (inactive).
In the case of `OC(c1cc2cc(Br)ccc2c2cc(Br)ccc12)C1CCCCN1` (stereo unspecified), the growth is reported as -78% (active).
For `CCN(CC)CCC(CNc1ccnc2cc(Cl)ccc12)c1ccccc1` (stereo unspecified), the growth was -2.6% (active).
For `CCCCCCCCCCCCNC(=O)[C@H]1CSC(c2cc3ccccc3s2)N1` (stereo partly specified), the growth was -94.6% (active).
In the case of `CCCCCCN1CSC(=S)N(CCCCCC)C1`, the growth is reported as 97.6% (inactive).
For `CC1(c2ccc(Cl)cc2)OC(=O)CC(=O)O1`, the growth was 106% (inactive).
`O=C(NS(=O)(=O)c1ccc2ccccc2c1)n1cc(-c2ccncc2)c(-c2ccc(Cl)c(O)c2)n1` was tested, and the growth was 51.6% (inactive).
`CN(C)CCOC(=O)Nc1ccccc1Cl` was tested, and the growth was 105% (inactive).
With `Cc1c(C(=O)/C=C/c2csc3ccccc23)[n+](=O)c2ccccc2n1[O-]` the growth was 67.7% (inactive).
With `CN(C)CCCN(c1nc(C(Cl)(Cl)Cl)ns1)c1nc(C(Cl)(Cl)Cl)ns1` the growth was 39.5% (inactive).
With `CC[N+](CC)=c1cc2oc3cc(N(C)C)ccc3nc-2cc1C` the growth was 50.8% (inactive).
For `CCN(CC)CCC(CNc1c2ccc(Cl)cc2nc2ccc(OC)cc12)c1ccccc1` (stereo unspecified), the growth was -80.4% (active).
With `CN1CCN(Cc2ccc(NC(=O)c3nc4ccc5[nH]ncc5c4c4c3CCC4)cc2C(F)(F)F)CC1` the growth was -91.4% (active).
In the case of `COc1ccc(N=Cc2c(O)ccc3c2oc2cc(Cl)c(O)c(Cl)c23)cc1`, the growth is reported as 94% (inactive).
`C=CCn1c2ccccc2c2c3c(c4c5ccccc5n(CC=C)c4c21)C(=O)N(O)C3=O` was tested, and the growth was 42.7% (inactive).
In the case of `Nc1cccc(Cl)c1N`, the growth is reported as 106% (inactive).
In the case of `O=C(NS(=O)(=O)c1ccccc1)n1cc(-c2ccncc2)c(-c2ccc(Cl)c(O)c2)n1`, the growth is reported as 67.9% (inactive).
In the case of `Cc1csc(NC(c2ccc(Br)cc2)c2c(C)nc3ccccn23)n1` (stereo unspecified), the growth is reported as 97.7% (inactive).
In the case of `O=S(=O)(c1ccc(OCCO)cc1)c1ccc(OCCO)cc1`, the growth is reported as 102% (inactive).
With `COc1cc(-c2nn(C(=O)NS(=O)(=O)c3ccccc3)cc2-c2ccncc2)ccc1Cl` the growth was 85.5% (inactive).
With `N=c1ccc2nc3ccc(N)cc3sc-2c1` the growth was -56.6% (active).
`Cc1ccc(Cc2c(C=O)nc(N)[nH]c2=O)c2ccccc12` was tested, and the growth was 107% (inactive).
With `CCN(CC)CCCC(C)Nc1c2ccc(Cl)cc2nc2cc(OC)c(OC)cc12` (stereo unspecified) the growth was -81.8% (active).
In the case of `CCCCCCCCCCCCNC(=O)[C@H]1CSC(c2ccsc2)N1` (stereo partly specified), the growth is reported as -98.1% (active).
With `CC(C)(C)NCCC(O)c1cc2c(Cl)cc(Cl)cc2c2cc(C(F)(F)F)ccc12` (stereo unspecified) the growth was -74.4% (active).
In the case of `COc1cc2c(cc1O)CCN1C[C@@H](CC(C)C)[C@@H](O)C[C@@H]21`, the growth is reported as 103% (inactive).
`Nc1ccc(C(=O)CSc2nc3ccccc3[nH]2)cc1` was tested, and the growth was 96.1% (inactive).
`CCCC(=O)Oc1ccc(/C(=C(\C)c2ccccc2)c2ccc(OCCN(CC)CC)cc2)cc1` was tested, and the growth was 73.3% (inactive).
For `Cn1ccc(=O)c(S(N)(=O)=O)c1`, the growth was 103% (inactive).
`O=c1[nH]c(NCc2ccccc2)nc2nc(Nc3ccc(NC(=S)Nc4ccccc4)cc3)nc(-c3ccc(O)cc3O)c12` was tested, and the growth was 105% (inactive).
With `COc1ccc(-n2c(-c3ccccc3)c(-c3ccccc3)c3c(SCC(=O)N/N=C/c4ccc(Cl)cc4)ncnc32)cc1` the growth was 98.6% (inactive).
With `COc1ccc(S(=O)(=O)NCCCNc2nccc(-c3c(-c4cccc([N+](=O)[O-])c4)nc4sccn34)n2)cc1` the growth was 42.1% (inactive).
